# In the OligoGym collection:
# Molecular target: SMC2
# Assay: pooled miR-30 sensor sort-seq; sequence = guide strand
# Conditions: shRNA
# Further: reference of the scale not given here.
row,Sequence,sensor-assay potency score (higher = more potent)
1,TTTGATTCTCAGTTCATCCTGA,0.766
2,TTCTATTCCAGTTCTTCTCTGG,0.3
3,TACTTTGGTATCTTCAGCCAGC,-0.418
4,TTGCATTGTTGAACATACCTTC,0.529
5,TTGAGTTCTTGAAACTTGGTTA,0.137
6,TCTACCACCAATAACCACCTGC,0.664
7,TTCTGGTTTATATTCAACCAAG,-1.67
8,TAATTCTTCTTGTTGCTTGTGA,0.551
9,TTCATTTACAGCTTCAAGCTGT,0.444
10,TTTTTGTATTCATACATCCTGG,-0.581
11,TTGTTTATTCTTTAATTCCTGT,-0.411
12,TTCTAGAGCTTCTTGATCCTTC,0.175

# Molecular target: SMC5
# Assay: as above
# Conditions: shRNA
row,Sequence,sensor-assay potency score (higher = more potent)
1,TTATCTTTCATATTGATCGTGA,0.464
2,TTGATCTAGTTCAACTTTCTTT,-0.0143
3,TTCTGCAATAATCTCTGTCTAT,-1.01
4,TAAATCTAAATGTCGCTTCCGT,0.849
5,TTTATTGTCACGAACCTCTTTG,-0.041
6,TTCTCTTTTTGTATATTCCTGA,-0.0732
7,TTGATTTCATCAACTACTCTGA,0.124
8,TTCATTGTCTTTGTGCTCCAGA,0.694
